Results filed as inconclusive are left out. Calls of active or inactive are those of the source. How the source made its calls: active means hit-call score of the fitted dose curve at least 0.9, where 1 is the maximum; inconclusive means response in the unintended direction; inactive means score below 0.9.
read-out: Cytochrome P450 3A4 (Homo sapiens) (UniProt P08684); test: CLD_CYP3A4_6hr: CellzDirect (CLD) Gene Expression Assay for xenobiotic metabolism (CYP3A4) at 6 hours (AID 2283680)
Protocol: CLD_6hr is a cell-based, multiplexed-readout assay that uses hepatocyte, a human liver primary cell, with measurements taken at 6 hours after chemical dosing in a 96-well plate.CLD_CYP3A4_6hr is one of 16 assay component(s) measured or calculated from the CLD_6hr assay. It is designed to make measurements of mRNA induction, a form of inducible reporter, as detected with chemiluminescence signals by Quantitative Nuclease Protection Assay (qNPA) technology.Data from the assay component CLD_CYP3A4_6hr was analyzed at the endpoint, CLD_CYP3A4_6hr, in the positive analysis fitting direction relative to DMSO as the negative control and baseline of activity. Using a type of inducible reporter, gain-of-signal activity can be used to understand changes in the reporter gene as they relate to the gene CYP3A4. Furthermore, this assay endpoint can be referred to as a primary readout. To generalize the intended target to other relatable targets, this assay endpoint is annotated to the cyp intended target family, where subfamily is xenobiotic metabolism.
Human hepatocyte cultures were treated daily for two consecutive days with fresh dosing solutions containing appropriate concentrations of the 320 ToxCast chemicals (chemical identities were blinded to CellzDirect and other ToxCast collaborators), vehicle control (0.2% DMSO), and positive control inducers as summarized in Table 1. Due to the large number of treatment groups and chemicals examined, the ToxCast chemicals were divided into two groups (spanning two independent cultures of hepatocytes from separate donor preparations (Hu778: ToxCast plates 1 and 2; Hu776: ToxCast plates 3 and 4). Each preparation of human hepatocyte cultures was treated with respective vehicle control, medium only control, set of six positive controls/reference chemicals for the five hepatic receptor pathways, and a subset of eight of the ToxCast chemicals (indoxacarb, pyrithiobac-sodium, norflurazon, cyhalofop-butyl, methomyl, thiram, acetochlor, and propiconazole). These replicate data, coupled with internal replicates designed within the blinded ToxCast chemical library, provided additional data to evaluate interindividual differences between hepatocyte preparations and their potential impact on chemical profiles.Cell morphology and integrity were evaluated using phase-contrast microscopy as an indicator of hepatocyte cell health (Tyson & Green, 1987). Cultures for each treatment group (i.e., media, vehicle [0.2% DMSO], positive control inducers [multiple concentrations], and the ToxCast chemicals [multiple concentrations]) were observed and cell morphology was assessed relative to vehicle control cultures at each harvest time point (0, 6, 24, or 48 h). […] Images were evaluated at the conclusion of the study to assess changes in cell integrity and account for the effects of chemical exposure on uncharacteristic changes in concentration-dependent gene expression profiles. The results from these determinations of apparent cytotoxicity were annotated (yes/no) alongside the corresponding qNPA data for reference.At the conclusion of each treatment period, hepatocyte cultures (96-well) were washed with 1 volume of HBSS, lysed by addition of 25 ul ArrayPlate lysis buffer (HTG, Tucson, AZ), and 70 ul/well of Denaturation Oil, denatured by incubation at 95C for 10 min, and frozen at approximately -70C until analysis by nuclease protection assay (qNPA) (Roberts et al., 2007). For qNPA analysis, cell lysates were thawed at 50C for approximately 30 min, qNPA probes were added, and samples were incubated at 95C for 10 min to begin the detection process by denaturing the target RNA, dissociating the duplexes and secondary structure hybridization. At the conclusion of the hybridization period, S1 nuclease reagent was added to each sample to digest all nonprotected nucleotides at 50C for 60-90 min. […]

Sequence of Cytochrome P450 3A4 (Homo sapiens) (P08684 whole entry, looked up): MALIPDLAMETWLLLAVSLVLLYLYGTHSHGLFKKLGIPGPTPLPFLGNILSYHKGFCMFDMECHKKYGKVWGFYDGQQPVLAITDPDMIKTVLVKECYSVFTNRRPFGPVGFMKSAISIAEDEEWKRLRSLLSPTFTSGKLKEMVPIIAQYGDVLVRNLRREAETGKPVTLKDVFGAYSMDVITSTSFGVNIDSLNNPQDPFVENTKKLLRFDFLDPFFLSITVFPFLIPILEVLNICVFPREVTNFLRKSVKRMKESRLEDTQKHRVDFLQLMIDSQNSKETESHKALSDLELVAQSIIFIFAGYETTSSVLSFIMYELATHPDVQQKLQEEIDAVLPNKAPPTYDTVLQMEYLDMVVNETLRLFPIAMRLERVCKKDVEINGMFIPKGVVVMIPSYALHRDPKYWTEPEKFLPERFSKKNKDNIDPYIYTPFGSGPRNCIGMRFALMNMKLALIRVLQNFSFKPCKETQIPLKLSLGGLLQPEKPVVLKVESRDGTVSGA

Question: With `O=C(O)C1(C(=O)Nc2ccc(Cl)cc2Cl)CC1` as the compound, how does the outcome read?
Answer: inactive

Question: For `CCNc1nc(N)nc(Cl)n1`, which outcome is on record?
Answer: inactive

Question: `COCCO` was tested. Which outcome did it give?
Answer: inactive

Question: Which AC50 does the source give for `COC(=O)CSc1cc(N=c2sc(=O)n3n2CCCC3)c(F)cc1Cl` here?
Answer: 1300 nM (active)

Question: For `Oc1ccc(C(c2ccc(O)cc2)C(Cl)(Cl)Cl)cc1`, which outcome is on record?
Answer: inactive

Question: With `CC(C)(c1ccc(O)cc1)c1ccc(O)cc1` as the compound, how does the outcome read?
Answer: inactive

Question: With `CCCCC(CC)COC(=O)c1ccccc1C(=O)O` (stereo unspecified) as the compound, how does the outcome read?
Answer: inactive

Question: For `CC(C)(C)[C@@H](O)[C@@H](Cc1ccc(Cl)cc1)n1cncn1`, which outcome is on record?
Answer: inactive

Question: For `COC(=O)c1ccc(I)cc1S(=O)(=O)NC(=O)Nc1nc(C)nc(OC)n1`, which AC50 is on record?
Answer: 348 nM (active)

Question: With `CSC(=O)c1cccc2nnsc12` as the compound, how does the outcome read?
Answer: inactive

Question: How did the outcome turn out when `COC(=O)c1cccc(C)c1S(=O)(=O)NC(=O)Nc1nc(OCC(F)(F)F)nc(N(C)C)n1` was run?
Answer: inactive

Question: Which outcome does the source give for `CCCOC(=O)NCCCN(C)C` here?
Answer: inactive

Question: `CCOC(=O)NCCOc1ccc(Oc2ccccc2)cc1` was tested. Which outcome did it give?
Answer: inactive

Question: For `CCCN(CCC)c1c([N+](=O)[O-])cc(C(F)(F)F)c(N)c1[N+](=O)[O-]`, which outcome is on record?
Answer: inactive

Question: For `CN(C)C(=O)Nc1ccc(Cl)c(Cl)c1`, which outcome is on record?
Answer: inactive

Question: Which outcome does the source give for `COC(=O)c1c(Cl)nn(C)c1S(=O)(=O)NC(=O)Nc1nc(OC)cc(OC)n1` here?
Answer: inactive

Question: `Cc1nn(C)c(Oc2ccccc2)c1C=NOCc1ccc(C(=O)OC(C)(C)C)cc1` was tested. Which outcome did it give?
Answer: inactive

Question: With `CCCCCCC(C)OC(=O)COc1nc(F)c(Cl)c(N)c1Cl` (stereo unspecified) as the compound, how does the outcome read?
Answer: inactive

Question: With `CCCCOC(=O)C(C)Oc1ccc(Oc2ccc(C(F)(F)F)cn2)cc1` (stereo unspecified) as the compound, how does the outcome read?
Answer: inactive

Question: With `CCCCOC(=O)[C@@H](C)Oc1ccc(Oc2ccc(C(F)(F)F)cn2)cc1` as the compound, how does the outcome read?
Answer: inactive

Question: How did the outcome turn out when `CCCCC(CC)CN1C(=O)C2C3C=CC(C3)C2C1=O` (stereo unspecified) was run?
Answer: inactive

Question: For `CCN(Cc1c(F)cccc1Cl)c1c([N+](=O)[O-])cc(C(F)(F)F)cc1[N+](=O)[O-]`, which AC50 is on record?
Answer: 1900 nM (active)

Question: `COc1c(Cl)ccc(Cl)c1C(=O)O` was tested. Which outcome did it give?
Answer: inactive

Question: How did the AC50 turn out when `CCOC(=O)COc1cc(-n2ncc(C(F)(F)F)c(C)c2=O)c(F)cc1Cl` was run?
Answer: 4730 nM (active)

Question: For `CCCCCOC(=O)COc1cc(N2C(=O)C3=C(CCCC3)C2=O)c(F)cc1Cl`, which AC50 is on record?
Answer: 3780 nM (active)

Question: How did the outcome turn out when `c1ccc(Nc2ccccc2)cc1` was run?
Answer: inactive

Question: How did the AC50 turn out when `S=C(S)NCCNC(=S)S.[Mn+2].[S-]C([S-])=NCCN=C([S-])[S-].[Zn+2]` was run?
Answer: 3970 nM (active)

Question: With `CC1(C)C(C=C(Cl)Cl)C1C(=O)OCc1cccc(Oc2ccccc2)c1` (stereo unspecified) as the compound, how does the outcome read?
Answer: inactive

Question: For `COc1nc(C)nc(NC(=O)NS(=O)(=O)c2ccccc2OCCCl)n1`, which outcome is on record?
Answer: inactive

Question: Which outcome does the source give for `CCOC(=O)C(C)Oc1ccc(Oc2cnc3cc(Cl)ccc3n2)cc1` (stereo unspecified) here?
Answer: inactive

Question: With `CCCN(CCC)C(=O)SCC` as the compound, how does the outcome read?
Answer: inactive
